Records with an inconclusive call do not appear. Activity calls are given as the source filed them. Unless noted, the rule behind the calls is not given here.
Experiments:
[1] = molecular target: ATP-dependent translocase ABCB1 (Homo sapiens) (UniProt P08183); test: P-glycoprotein substrate transport blockade – cell-based (AID 377; in the data active = fluorescence slope change above about 50%); details: MDR1-expressing cells, fluorescent substrate accumulation slope; stronger effect = higher value; concentration not given here
Chain of ATP-dependent translocase ABCB1 (Homo sapiens) (P08183 whole entry, looked up): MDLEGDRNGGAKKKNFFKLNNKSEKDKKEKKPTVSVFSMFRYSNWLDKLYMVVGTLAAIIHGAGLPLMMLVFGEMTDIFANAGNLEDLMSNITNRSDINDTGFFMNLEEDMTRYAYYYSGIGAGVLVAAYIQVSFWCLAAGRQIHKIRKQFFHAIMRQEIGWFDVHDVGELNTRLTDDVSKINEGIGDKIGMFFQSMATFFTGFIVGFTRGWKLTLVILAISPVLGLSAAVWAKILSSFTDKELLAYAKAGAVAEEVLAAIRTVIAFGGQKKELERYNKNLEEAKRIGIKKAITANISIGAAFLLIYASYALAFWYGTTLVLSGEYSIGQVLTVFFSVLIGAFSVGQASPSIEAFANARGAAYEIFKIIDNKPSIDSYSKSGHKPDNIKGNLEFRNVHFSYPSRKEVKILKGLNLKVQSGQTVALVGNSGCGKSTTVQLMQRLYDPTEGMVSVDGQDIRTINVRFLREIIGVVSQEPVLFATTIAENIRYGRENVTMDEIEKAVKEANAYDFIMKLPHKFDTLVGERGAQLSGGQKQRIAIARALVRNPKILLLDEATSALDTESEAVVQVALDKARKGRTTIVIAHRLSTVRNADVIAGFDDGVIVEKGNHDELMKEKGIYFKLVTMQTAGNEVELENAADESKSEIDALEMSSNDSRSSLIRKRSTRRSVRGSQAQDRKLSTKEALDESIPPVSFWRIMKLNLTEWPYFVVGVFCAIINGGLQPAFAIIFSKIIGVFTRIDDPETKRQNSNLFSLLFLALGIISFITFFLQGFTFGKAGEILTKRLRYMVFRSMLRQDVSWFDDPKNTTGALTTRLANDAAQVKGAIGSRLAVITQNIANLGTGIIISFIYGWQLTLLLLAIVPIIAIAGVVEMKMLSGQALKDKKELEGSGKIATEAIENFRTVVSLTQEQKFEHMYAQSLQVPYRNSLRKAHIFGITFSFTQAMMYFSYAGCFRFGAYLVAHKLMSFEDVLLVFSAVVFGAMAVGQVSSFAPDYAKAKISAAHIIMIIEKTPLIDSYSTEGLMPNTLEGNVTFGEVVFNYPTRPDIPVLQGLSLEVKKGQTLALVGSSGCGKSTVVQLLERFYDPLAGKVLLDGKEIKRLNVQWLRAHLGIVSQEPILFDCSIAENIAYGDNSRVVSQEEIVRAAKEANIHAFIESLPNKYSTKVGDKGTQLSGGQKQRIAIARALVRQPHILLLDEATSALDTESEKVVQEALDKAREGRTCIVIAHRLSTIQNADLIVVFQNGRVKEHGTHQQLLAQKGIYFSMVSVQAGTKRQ

[2] = polyglutamine aggregate formation blockers (AID 1604); details: polyglutamine-induced protein aggregation inhibition assay; stronger effect = higher value; tested at 2.5 µM
[3] = glutamate transport activators, MN-1 cells, MN-1 cell line (AID 1612); details: MN-1 motor neuron cells, stronger effect = higher value;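 note: tested at 1 µM final; 0% = mean of DMSO vehicle wells on each plate; positive means more glutamate uptake than control and negative means less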
[4] = GFP-Q80 aggregate reduction, neuronal-like cells, cell-based, NGF-treated PC12, GFPQ80 (AID 1614); details: PC12 NGF-treated GFP-polyQ80 inclusion reduction;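 note: lower means fewer inclusions and 0 means no inclusions at all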
[5] = 75Q-TubH aggregate inhibition, S. cerevisiae, yeast (AID 1616); details: S. cerevisiae 75Q-TubH polyglutamine aggregation suppression; stronger effect = higher value
[6] = chitosan synthesis blockers in C. neoformans – flow cytometry, Cibacron Brilliant Red staining (AID 1347148); details: Cryptococcus neoformans chitosan, stronger effect = lower value; at 10 µM unless noted;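 note: compound exposure lasted three days at 37 degrees C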
[7] = compounds altering HSF1 focus formation in cells – imaging, Selleck Cancer Library (AID 1347162; in the data active = plate-normalised HSF1 focus index below about 0.46); details: human cells, HSF1 nuclear foci imaging, at 10 µM; SSMD: measured here: HSF1 foci SSMD mean; cell count: measured here: cell number; plate-normalised HSF1 focus index: stronger effect = lower value
[8] = viability loss in pontine glioma line – cell-based, JHH-DIPG-1, MIPE4.0, CellTiter-Glo, qHTS, dose response (AID 1347062; cut-off not given, nearly all actives have AC50 up to about 27 µM); details: JHH-DIPG-1 viability, CellTiter-Glo ATP luminescence
[9] = viability loss in pontine glioma line – cell-based, SU-DIPG-IV, MIPE4.0, CellTiter-Glo, qHTS, dose response (AID 1347063; cut-off not given, nearly all actives have AC50 up to about 30 µM;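 note: compound exposure lasted 48 hours before the viability readout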); details: CellTiter-Glo ATP luminescence
[10] = viability loss in pontine glioma line – cell-based, SU-DIPG-XXV, MIPE5.0, CellTiter-Glo, qHTS, dose response (AID 1347065; cut-off not given, nearly all actives have AC50 up to about 26 µM;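 note: cells exposed to compound for 48 hours before ATP readout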); details: CellTiter-Glo ATP luminescence
[11] = growth inhibition of DIPG cells – cell-based, MIPE4.0 library, CellTiter-Glo luminescence, qHTS (AID 1347066; cut-off not given, nearly all actives have AC50 up to about 30 µM;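 note: cells exposed to compound for 48 hours before readout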); details: SU-DIPG-VI viability, CellTiter-Glo ATP luminescence
[12] = molecular target: 6-phosphogluconate dehydrogenase, decarboxylating (Homo sapiens) (UniProt P52209); test: inhibition of human phosphogluconate dehydrogenase – biochemical, recombinant enzyme, NADPH absorbance, primary screen (AID 1159550;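 active = at least 20% inhibition of 6-phosphogluconate dehydrogenase activity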); details: recombinant 6PGD, NADPH absorbance 341 nm; at 10 µM; stronger effect = higher value
Chain of 6-phosphogluconate dehydrogenase, decarboxylating (Homo sapiens) (P52209 whole entry, looked up): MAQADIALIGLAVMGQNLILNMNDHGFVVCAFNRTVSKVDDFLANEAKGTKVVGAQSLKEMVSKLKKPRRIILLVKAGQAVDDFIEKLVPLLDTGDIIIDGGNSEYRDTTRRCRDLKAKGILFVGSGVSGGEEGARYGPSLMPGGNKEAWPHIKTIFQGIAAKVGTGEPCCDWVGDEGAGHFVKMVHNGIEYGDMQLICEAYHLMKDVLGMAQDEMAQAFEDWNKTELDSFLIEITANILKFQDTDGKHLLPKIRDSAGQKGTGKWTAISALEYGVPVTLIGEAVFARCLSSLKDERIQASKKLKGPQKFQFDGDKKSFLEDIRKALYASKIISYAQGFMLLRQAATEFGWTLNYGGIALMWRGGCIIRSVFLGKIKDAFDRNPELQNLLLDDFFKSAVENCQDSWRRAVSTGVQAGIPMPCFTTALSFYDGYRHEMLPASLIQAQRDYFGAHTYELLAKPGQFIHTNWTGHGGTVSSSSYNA

[13] = viability loss in pontine glioma line – cell-based, SU-DIPG-XIII, MIPE4.0, CellTiter-Glo, qHTS, dose response (AID 1347061; cut-off not given, nearly all actives have AC50 up to about 37 µM;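 note: cells exposed to compound for 48 hours before readout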); details: CellTiter-Glo ATP luminescence
[14] = viability loss in pontine glioma line – cell-based, SU-DIPG-XIII, MIPE5.0, CellTiter-Glo, qHTS, dose response (AID 1347064; cut-off not given, nearly all actives have AC50 up to about 23 µM); details: CellTiter-Glo ATP luminescence
[15] = tested on: Aerobactin synthetase IucA (Klebsiella pneumoniae); test: inhibition of K. pneumoniae IucA enzyme – biochemical, Tocris library, absorbance (AID 1345561); details: purified IucA enzyme assay, absorbance (OD) read-out; stronger effect = lower value;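 tested at 8 µM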;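 note: 100% = enzyme without compound and 0% = no enzyme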

CCOc1ccccc1OCC1CNCCO1 (stereo not given)
fluorescence slope change [1]: 51.5% (active) | inhibition of aggregation [2]: 12.9% | glutamate uptake change [3]: 20.1% | inclusion score [4]: 2 | aggregation suppression score [5]: 1.38

Clc1cc(Cl)c(OCC#CI)cc1Cl
inhibition of aggregation [2]: 58.5% | glutamate uptake change [3]: 15.9% | aggregation suppression score [5]: -0.184

O=C1NCN(c2ccccc2)C12CCN(CCCC(c1ccc(F)cc1)c1ccc(F)cc1)CC2
fold fluorescence [6]: 5.05 [at 105.1 µM] (inactive)

CN1CC[C@H](c2c(O)cc(O)c3c(=O)cc(-c4ccccc4Cl)oc23)[C@H](O)C1
SSMD [7]: 1.33 | cell count [7]: 6730 | plate-normalised HSF1 focus index [7]: 1.07 (inactive)

C[C@@H]1CCC[C@H](C)N1
fluorescence slope change [1]: 9.9% (inactive)

Cc1c(-c2ccc(O)cc2)n(Cc2ccc(OCCN3CCCCCC3)cc2)c2ccc(O)cc12
outcome [8]: inactive | outcome [9]: inactive | AC50 [10]: 20.9 µM (active) | outcome [11]: inactive

C[C@]12CCC(=O)C=C1CC[C@H]1[C@@H]3CC[C@](O)(C(=O)CO)[C@@]3(C)C[C@H](O)[C@@]12F
fluorescence slope change [1]: 9.8% (inactive)

CCCn1cnc2c1c(=O)n(CCCCC(C)=O)c(=O)n2C
inhibition [12]: -7.06% (inactive)

CCCCCCCCCCCCCCCCCCOP(=O)([O-])OC1CC[N+](C)(C)CC1
outcome [13]: inactive | outcome [8]: inactive | outcome [14]: inactive | outcome [11]: inactive

Cc1cccc(Nc2cc(Cl)nc(SCC(=O)O)n2)c1C
remaining activity [15]: 107% (inactive) | fold fluorescence [6]: 4.05 (inactive)

Cc1c(C)c2c(c(C)c1O)CC[C@@](C)(CCC[C@H](C)CCC[C@H](C)CCCC(C)C)O2
inhibition [12]: -20.7% (inactive)

O=C(O)CCC(=O)OC[C@@H](NC(=O)C(Cl)Cl)[C@H](O)c1ccc([N+](=O)[O-])cc1
inhibition of aggregation [2]: 74.7% | glutamate uptake change [3]: 7.22% | inclusion score [4]: 2 | aggregation suppression score [5]: 1.43

Source: PubChem BioAssay
